We go through 39 compounds from PubChem BioAssay (Tox21).

Several values for one entry are separate records, joined by “and”; a condition that tells them apart may be missing. Equal values may be shown once. Results filed as inconclusive are left out. Entries that show only a call come without a potency. Activity calls are given as the source filed them. Calls come from the whole dose curve; as a rule, active = well fitted inhibition curve with a large enough effect in the repeat runs; inconclusive = weak or mixed curves; inactive = no such curve, though single readings can be large or run the other way.
Potency is the fitted concentration of half-maximal effect.

Cytochrome P450 2C19 (Homo sapiens), sequence (P33261 whole entry, looked up): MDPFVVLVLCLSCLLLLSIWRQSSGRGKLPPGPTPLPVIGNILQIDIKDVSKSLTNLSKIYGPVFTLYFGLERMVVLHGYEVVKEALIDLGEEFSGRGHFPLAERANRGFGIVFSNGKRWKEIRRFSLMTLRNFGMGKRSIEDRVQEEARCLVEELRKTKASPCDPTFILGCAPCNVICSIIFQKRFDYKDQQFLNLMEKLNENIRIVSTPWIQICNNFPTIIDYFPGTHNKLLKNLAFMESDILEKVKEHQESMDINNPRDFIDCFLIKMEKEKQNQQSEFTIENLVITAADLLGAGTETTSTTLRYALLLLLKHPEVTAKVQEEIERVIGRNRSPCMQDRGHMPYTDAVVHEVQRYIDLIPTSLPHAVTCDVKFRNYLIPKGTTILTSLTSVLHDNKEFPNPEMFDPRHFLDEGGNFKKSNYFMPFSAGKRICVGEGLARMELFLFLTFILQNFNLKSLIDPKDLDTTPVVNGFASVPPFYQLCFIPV

For the assay, the target named is Cytochrome P450 2C19 (Homo sapiens) (UniProt P33261). The experiment in a line: Cytochrome P450 Family 2 Subfamily C Member 19 (CYP2C19) small molecule antagonists: luciferase reporter qHTS assay (AID 1671197). Note: nearly all actives have a fitted effect of over 65% in size. Conditions: P450-Glo CYP2C19 enzyme, luciferin luminescence, 1 h; series mostly up to 115 µM. A digest of the protocol:
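Relative luminescence units recorded 20 min after the detection reagent stopped a 1 h, 37C CYP2C19 reaction on proluciferin substrate, which was started by NADPH regeneration following 10 min room-temperature compound preincubation; ketoconazole positive control.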
In general terms: Reporter assays use an easily measured gene product as a stand-in for the process of interest.
On to `Cc1ccccc1`, for which the Potency result was “inactive”. On the same count and under the same terms, under `O=C(Cc1ccccc1)c1ccccc1` stands 11.2 µM (active); under `CCCCNC(=O)OCC#CI`, 2.81 µM (active) and 2.52 µM (active). Still for that read-out and setting: under `C[N+](C)(C)CCOC(=O)C(O)(c1ccccc1)c1ccccc1` stands “inactive”; under `OCC1CO1` (centres undefined), “inactive”.

As to `C#CC(O)(C=CCl)CC` (centres undefined), the Potency result is “inactive”. Take `C1CS1`: the Potency result was “inactive”. Still for that read-out and setting: under `Nc1ccc2c(c1)Cc1ccccc1-2` stands 8.88 µM (active). The same measure, in the same setting: under `CCCC[N+](CCCC)(CCCC)CCCC` stands “inactive”; under `Nc1cccc2ccccc12`, 16 µM (active) and 20 µM (active). Same read-out and setting: under `Cc1ccc2c(C)cccc2c1` stands “inactive”.

Take `CC(C)[C@@H](C(=O)O[C@@H](C#N)c1cccc(Oc2ccccc2)c1)c1ccc(Cl)cc1`: the Potency was 9.07 µM (active) and 31.7 µM (active). On the same count and under the same terms, next, `CCOP(=O)(O)C(N)=O`: “inactive”; `CCCSP(=S)(OCC)Oc1ccc(SC)cc1` (centres undefined): 0.399 µM (active). As to `Clc1ccccc1`, the Potency result was “inactive”. Still for that read-out and setting: under `CCC1(C2=NCCN2)Cc2ccccc2O1` (centres undefined) stands “inactive”. Turning to `O=P(OCC(Br)CBr)(OCC(Br)CBr)OCC(Br)CBr` (centres undefined), the Potency was 3.6 µM (active) and 4.25 µM (active). On the same count and under the same terms, under `OC[P+](CO)(CO)CO` stands “inactive”; under `CC1(C)CC(=O)CC(C)(C)N1[O]`, “inactive”.

In the case of `COC1=CC(=O)O[C@@H](/C=C/c2ccc3c(c2)OCO3)C1`, the Potency is 8.56 µM (active). Regarding `CCc1cnc(C2=NC(C)(C(C)C)C(=O)N2)c(C(=O)O)c1` (centres undefined), the Potency result was “inactive”. The same measure, in the same setting: under `CC(C)(C)CC(C)(C)c1ccc(O)cc1` stands “inactive”. For the compound `CCCCC(CC)COC(=O)c1c(Br)c(Br)c(Br)c(Br)c1C(=O)OCC(CC)CCCC` (centres undefined), the Potency result was “inactive”. As for `C[C@]12CC[C@H]3[C@@H](CCC4=CC(=O)CC[C@@H]43)[C@@H]1CC[C@@H]2OC(=O)CCc1ccccc1`, the Potency result is “inactive”.

`C=C(C)C(=O)OCCCCOC(=O)C(=C)C`: the Potency was 7.96 µM (active). For the compound `Nc1c(Br)cc(Br)c2c1C(=O)c1ccccc1C2=O`, the activity change, negative = inhibition was -3.63% [at 23.6 µM] (inactive). As for `CCCCCBr`, the Potency entry is “inactive”.

For `O=C(O)C(F)(F)C(F)(F)C(F)(F)C(F)(F)C(F)(F)C(F)(F)C(F)(F)C(F)(F)F`, the Potency was 71 µM (active). Still for that read-out and setting: under `O=C(O)COc1cc(Cl)c(Cl)cc1Cl` stands “inactive”; under `O=S(=O)(c1ccccc1)c1ccccc1`, 63.3 µM (active). In the case of `O=C(O)c1ccc(=O)[nH]c1`, the Potency entry is “inactive”. On the same count and under the same terms, under `CCOP(=S)(OCC)SCSc1cc(Cl)ccc1Cl` stands “inactive”. The same measure, in the same setting: under `CCCCC(CC)CO[N+](=O)[O-]` (centres undefined) stands “inactive”.

Consider `COc1cc(C[C@@H](C)N)c(OC)cc1Br`, for which the Potency entry was “inactive”. Same read-out and setting: under `O=C1NC(=O)C(=O)C(=O)N1` stands “inactive”. The same measure, in the same setting: next, `CC(C)C1(C)N=C(c2ncccc2C(=O)O)NC1=O` (centres undefined): “inactive”; `O=CC=O`: “inactive”. Same read-out and setting: next, `CN1CC[C@]23c4c5ccc(O)c4O[C@H]2[C@@H](O)CC[C@H]3[C@H]1C5`: “inactive”; `O=C(Cc1ccccc1)OCCc1ccccc1`: 2.52 µM (active).
